DRD3 antagonist: qHTS of D3 Dopamine Receptor Antagonist: qHTS. D(3) dopamine receptor (Homo sapiens), P35462. 360,000 tested, 2.5% active. D3R cells, DiscoveRx beta-arrestin luminescence, antagonist mode; active compounds read low. max response, negative = inhibition, %; in the data active = max response below about -50%; inconclusive = no clear call, values can overlap the other calls; note: % is set by controls: 0 for no effect and ±100 for the full control effect
Target sequence (P35462 whole entry, looked up): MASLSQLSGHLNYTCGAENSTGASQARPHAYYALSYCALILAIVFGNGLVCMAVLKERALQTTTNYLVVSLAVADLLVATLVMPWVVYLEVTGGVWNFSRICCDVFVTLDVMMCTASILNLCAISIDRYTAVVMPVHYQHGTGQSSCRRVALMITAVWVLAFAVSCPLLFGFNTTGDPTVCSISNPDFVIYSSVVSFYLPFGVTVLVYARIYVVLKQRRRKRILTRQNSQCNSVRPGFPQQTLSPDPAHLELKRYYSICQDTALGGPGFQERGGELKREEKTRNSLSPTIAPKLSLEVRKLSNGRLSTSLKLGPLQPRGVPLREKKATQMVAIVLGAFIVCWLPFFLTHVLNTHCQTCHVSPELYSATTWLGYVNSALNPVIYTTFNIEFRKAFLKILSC
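Cells expressing the human receptor were seeded at 1500 cells/well, incubated overnight at 37 degrees C in 5% CO2, then exposed to library compounds with dopamine controls for 90 minutes at 37 degrees C before luminescent detection.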
D3 ag: qHTS of D3 Dopamine Receptor Agonist: qHTS. D(3) dopamine receptor (Homo sapiens), P35462. D3R DiscoveRx beta-arrestin cells, luminescence, 90 min. max activation, %. 410,000 tested, 0.58% active; in the data active = max activation above about 30%; note: 0% is about no effect
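Cells at 1500/well, incubated overnight, then treated with pinned compounds (dopamine as control) for 90 min at 37 degrees C. DiscoveRx reagent added for 30 - 60 minutes at room temperature; luminescence read.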
ATXN2 expr inh: Primary qHTS for Inhibitors of ATXN expression | AID 1745845, 2022 | Potency, µM (series often up to 57 µM), inactives show at the highest dose activity change, negative = inhibition, actives largely listed as inhibitors | HEK-293 ATXN2-luciferase reporter, luminescence, 24 h | 360,000 tested, 0.72% active; note: potency is the fitted concentration of half-maximal effect; % is set by controls: 0 for no effect and ±100 for the full control effect; nearly all actives have a fitted effect of over 55% in size
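qHTS (up to 57 uM final) was run with 24 h compound exposure of reporter cells at 37 °C. Each well was multiplexed: SteadyGlo luminescence measured ATXN2-luciferase expression after a fluorogenic Gly-Phe-AFC viability readout (25 uM final).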
S2 tox: Viability Counterscreen for Primary qHTS for Inhibitors of ATXN expression; 400,000 tested, 0.49% active; Potency, µM (titrated, usually from 56.7 µM), actives largely listed as cytotoxic; S2 cells (HEK-293 line with an ATXN2-luciferase reporter) viability, CellTiter-Fluor protease fluorescence, 24 h; AID 651635, 2014; note: potency is the fitted concentration of half-maximal effect; nearly all actives have a fitted effect of over 40% in size
TGFb inhibitor: qHTS for Inhibitors of TGF-b. Potency, µM (doses to about 46.1 µM), for inactives: at the highest dose activity, negative = inhibition, hits mostly inhibitors. 410,000 tested, 1.2% active. HepG2 CAGA-GFP TGF-b/SMAD3 reporter, GFP fluorescence, 18 h; TGF-beta stimulated, 500 pg/mL final. AID 588855, 2011; note: potency is the fitted concentration of half-maximal effect; % is set by controls: 0 for no effect and ±100 for the full control effect; nearly all actives have a fitted effect of over 65% in size
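First, reporter cells (HEPG2 CAGA-GFP) rested 2 h at 37 degrees C. Next, compounds were pinned in and TGF-beta added to 500 pg/mL final. After 18 h, GFP was imaged per cell and summed per well.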
HepG2 tox: qHTS for Inhibitors of TGF-b: Cytotox Counterscreen | HepG2 CAGA-GFP viability, ATP luminescence, 18 h | Potency, µM (doses to about 46.1 µM), for inactives: at the top dose activity change, negative = cytotoxicity, actives largely listed as cytotoxic | 410,000 tested, 0.76% active | AID 588856, 2011; note: potency is the fitted concentration of half-maximal effect
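CellTiter-Glo luminescence gave cytotoxicity after 18 hours at 37 degrees C. The cells were HepG2 CAGA-GFP in 1% FBS DMEM, stimulated with 500 pg/mL TGF-beta after compound addition. %Activity was normalised to no-cell wells (complete cell-killing) and DMSO (no toxicity), and curves were fitted and classified.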
Active calls of the source: *; i = inactive; ? = inconclusive; . = no result given; [ ] = remark or other dose. Shown are actives, neighbours in structure and some others; about 4.7% of the full set was active somewhere. Unless noted, calls come from the whole dose curve; as a rule, active = well fitted curve in the direction sought with a large enough effect; inconclusive = small, poorly fitted or top-dose-only effect, or another doubt; inactive = no such curve, though single readings can be large; an effect the other way counts as inactive or inconclusive.

SMILES	DRD3 antagonist	D3 ag	ATXN2 expr inh	S2 tox	TGFb inhibitor	HepG2 tox
CCOc1ccc(CNC(=O)c2cc3c(=O)oc4ccc(C)cc4c3s2)cc1	.	5	-6%	i	-10%	1%
Cc1ccc(Sc2ccc(/C=N/O)cc2[N+](=O)[O-])cc1	-69*	-13	-6%	i	?	-91%
O=C(Cc1ccc(-c2ccccc2)cc1)NO	.	.	.	.	2%	-3%
O=S(=O)(c1ccc2ccccc2c1)N1CCN(C2CCN(Cc3ccccc3)CC2)CC1	-61*	-26	-26%	i	-16%	-23%
CN(C)/N=C/c1cc([N+](=O)[O-])ccc1O	-61*	-12	-16%	i	-17%	-37%
COc1ccc(-c2coc3c(C(=O)N4CCN(C)CC4)cccc23)c(C)c1	-87*	-17	-2%	i	41%	8%
COCC(=O)Nc1cc(C(=O)N2CCCCC2c2nccn2C)cc2nc(-c3ccccc3)n(C)c12 (centres undefined)	.	.	.	i	.	.
O=Cc1ccc(N2CCCC2)c([N+](=O)[O-])c1	9	1	-25%[11.3 µM]	i	?	-3%
O=C(O)COc1ccccc1/C=N/NC(=O)c1cc(-c2ccc(Cl)cc2)nc2ccccc12	-23	-13	-34%	i	0%	-12%
O=C(O)c1ccc(NC(=O)c2cccc(S(=O)(=O)Nc3ccc(C(=O)O)cc3)c2)cc1	0	3	-16%	i	-8%	-18%
Cc1cc(C)c2c(n1)nn1c(C)c(CCC(=O)NCc3ccccc3Cl)c(C)nc21	.	-7	16%	i	2%	-2%
CCCCCn1c(NCc2ccccc2OC)nc2ccccc21	.	-12	?	?	16µM*	-43%
Cc1cccc2sc(NNC(=O)c3ccc(S(=O)(=O)N4CCc5ccccc5C4)cc3)nc12	17	20	?	?	11µM*	-34%
O=C(CNC(=O)C1COc2ccccc2O1)N/N=C/c1ccc(O)cc1O (centres undefined)	24	8	13µM*	i	?	-23%
Cc1ccc(C(=O)n2c(N)nc3ccccc32)cc1	20	5	2.8µM*	i	-8%	-37%
COc1ccc(N(CC(C)C)S(=O)(=O)c2nnc(NC(=O)c3ccco3)s2)cc1	-91*	-16	2%	i	2%	-5%
O=C(C=Cc1ccccc1)c1c[nH]c2ccccc2c1=O	?	-12	?	?	?	-17%
COc1ccc[n+](CC(=O)c2ccc(F)cc2)c1	.	.	.	.	-1%	0%
Cc1cc(-c2csc(N)n2)c(C)n1CCC(C)C	17	1	-2%	i	-21%	-21%
CCOC(=O)c1cc2c(ccn2C)n1CC(=O)N1CCC(Cc2ccccc2)CC1	-12	1	0%	?	11µM*	-33%
CCOC(=O)C1(C)CCCN1C(=O)c1snnc1C (centres undefined)	-51*	-5	3%	i	?	-33%
CCOC(=O)NC1CCc2cc(OC)c(OC)c(OC)c2-c2ccc(SC)c(=O)cc21 (centres undefined)	-17	-8	-3%	?	0%	12%
COc1ccc(C(=O)C(CN2CCOCC2)c2ccccc2)cc1 (centres undefined)	-22	-17	?	18µM*	?	-89%

High-throughput results deposited in PubChem BioAssay by National Center for Advancing Translational Sciences (NCATS).
